Screens: PubChem BioAssay, National Center for Advancing Translational Sciences (NCATS)
PI5P4Ka inh = qHTS for Inhibitors of phosphatidylinositol 5-phosphate 4-kinase (PI5P4K) | PI5P4Kalpha enzyme, ADP-Glo luminescence, 60 min; stronger effect = lower value | max response, % | 1.2% of 330,000 active | AID 652105, 2013; active means max response of -50% or lower; inconclusive means between -30% and -50%; inactive means -30% or higher; further: value at the top dose of about 77 µM
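Human PI5P4Kalpha with substrate in 0.038 M HEPES pH 7.4, 0.28 mM EGTA, 0.1% CHAPS, 5% DMSO; reaction started with 5 microM ATP (final), 60 min at room temperature. ADP formed read by ADP-Glo luminescence.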
Tb PFK block = qHTS Assay to Find Inhibitors of T. brucei phosphofructokinase. ATP-dependent 6-phosphofructokinase (Trypanosoma brucei brucei), O15648. T. brucei PFK, ADP-Glo luminescence. Potency, µM (titrated, usually from 57.5 µM), for the others: at the highest dose activity, negative = inhibition, usual class: inhibitors. 0.17% of 330,000 active;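 further: potency means the concentration at half of the fitted maximal effect; 0% = uninhibited 1x PFK enzyme wells and -100% = no-enzyme wells; nearly all actives have a fitted effect of over 60% in size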
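PFK 1.25 nM, F6P 0.5 mM, ATP 0.1 mM, 0.1 M TEA pH 8.0, 5 mM MgCl2, 0.01% Tween20, 0.1% BSA; 45 min RT. ADP-Glo readout. qHTS titration up to 57 uM; curves fitted, compounds curve-classed.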
FEN1 inh = qHTS Assay for the Inhibitors of Human Flap endonuclease 1 (FEN1); 0.35% of 390,000 active; AID 588795, 2011; Potency, µM (highest dose often 114 µM), without a hit: at the highest dose activity change, negative = inhibition, hits mostly inhibitors; P39748; Recombinant FEN1 flap cleavage, fluorescence, 15 min; further: potency means the concentration at half of the fitted maximal effect; nearly all actives have a fitted effect of over 65% in size
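Read-out was taken twice, immediately and after 15 min, following addition of 50 nM substrate to 10 nM FEN1 that had sat with test compound for 15 min at room temperature. Curves came from a four-parameter Hill model.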
TDP1 inh = qHTS Assay for Inhibitors of Tyrosyl-DNA Phosphodiesterase (TDP1) | 0.28% of 350,000 active | AID 485290, 2010 | Tyrosyl-DNA phosphodiesterase 1 (Homo sapiens), Q9NUW8 | recombinant TDP1, AlphaScreen DNA substrate cleavage | Potency, µM (highest dose often 130 µM), for the others: at the highest dose activity change, negative = inhibition, actives largely listed as inhibitors; further: potency means the concentration at half of the fitted maximal effect; nearly all actives have a fitted effect of over 40% in size
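Compounds were preincubated with Tdp1 (1 nM final) for 15 min at room temperature before substrate (15 nM final) started a 5 min reaction; beads (10 ug/ml final) were then added for 10 min before AlphaScreen detection.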
Tb PGK inh = qHTS Assay to Find Inhibitors of Phosphoglycerate Kinase; PGK/GAPDH coupled, Kinase-Glo luminescence, 60 min; 0.043% of 380,000 active; Phosphoglycerate kinase, glycosomal (Trypanosoma brucei brucei), P07378; Potency, µM (highest dose often 57.5 µM), inactives show at the top dose activity change, negative = inhibition, usual class: inhibitors; further: potency means the concentration at half of the fitted maximal effect; nearly all actives have a fitted effect of over 60% in size
Target sequence (P07378 whole entry, looked up): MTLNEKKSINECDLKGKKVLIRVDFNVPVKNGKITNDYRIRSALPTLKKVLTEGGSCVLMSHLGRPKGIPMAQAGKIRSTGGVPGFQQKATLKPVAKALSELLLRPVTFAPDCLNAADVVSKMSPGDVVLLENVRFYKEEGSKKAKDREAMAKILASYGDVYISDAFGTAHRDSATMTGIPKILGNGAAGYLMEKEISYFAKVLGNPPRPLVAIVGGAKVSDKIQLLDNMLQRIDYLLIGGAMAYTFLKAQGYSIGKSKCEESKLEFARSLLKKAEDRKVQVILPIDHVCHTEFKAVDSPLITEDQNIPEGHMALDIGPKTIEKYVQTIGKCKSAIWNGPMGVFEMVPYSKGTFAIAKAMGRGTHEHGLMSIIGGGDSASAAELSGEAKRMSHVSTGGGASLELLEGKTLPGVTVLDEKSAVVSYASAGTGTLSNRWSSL
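Recombinant glycosomal PGK reaction used 1,3-bisphosphoglycerate generated in-well by GAPDH (100nM final) in 100mM TEA pH 7.6, 5mM MgCl2, 0.01% Tween-20. After 60 minutes at room temperature, ATP was read by Kinase-Glo Plus luminescence end-point.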
WRN inhibitor = qHTS for Inhibitors of WRN Helicase. WRN helicase unwinding, fluorescent forked duplex, kinetic. Potency, µM (top dose mostly 114 µM), inactives show at the top dose activity change, negative = inhibition, hits mostly inhibitors. 0.46% of 360,000 active. Bifunctional 3'-5' exonuclease/ATP-dependent helicase WRN (Homo sapiens), Q14191; further: potency means the concentration at half of the fitted maximal effect; nearly all actives have a fitted effect of over 55% in size
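Fluorescence dequenching readout, ex 525 nm/em 598 nm, kinetic mode: forked duplex DNA (100 nM final) with adjacent fluorophore and quencher unwound by WRN (20 nM final) with 2 mM ATP. Compound preincubation 15 min, room temperature.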
* hit, by the source's call; i = inactive; u = inconclusive; x = no result given; [ ] = another dose, or the depositor's remark. Hits are enriched below; roughly 1.5% of the tested compounds scored in any of these assays. Unless noted, the call rests on the fitted dose curve; in most records, active means well fitted curve in the direction sought with a large enough effect; inconclusive means small, poorly fitted or top-dose-only effect, or another doubt; inactive means no such curve, though single readings can be large; an effect the other way counts as inactive or inconclusive. Unless noted, on the % scale 0 is the no-effect control and ±100 the full control effect.

SMILES | PI5P4Ka inh | Tb PFK block | FEN1 inh | TDP1 inh | Tb PGK inh | WRN inhibitor
Cc1ccc(NS(=O)(=O)c2ccc3[nH]c(=O)[nH]c3c2)cc1C | x | x | x | 1% | x | x
CCCCn1c(=O)[nH]c(=O)c2c1nc(Cn1ncc(Cl)c(Cl)c1=O)n2CCC | -52* | -1% | -1% | 3% | 0% | -23%
O=Cc1coc2ccc3ccccc3c2c1=O | -86* | -1% | 2% | x | u | u
COc1ccc(/C=C/c2ccc3ccccc3[n+]2C)c(OC)c1OC | x | x | -27% | x | x | x
CC1CCC2C(=O)OC(CO)CN2C1c1ccc(Br)cc1 (centres undefined) | x | x | x | 10%[21 µM] | x | x
Cc1ccc2nc(-c3ccc(N)cc3)sc2c1S(=O)(=O)O | x | x | x | 32µM* | x | x
O=C(O)CN1C(=O)/C(=C\c2cc(Br)ccc2OCc2ccc(Cl)cc2)SC1=S | u | -17% | u | x | x | 56µM*
C#CCOCCOCCOCCNc1nc(N2CCN(C(=O)CCCCCCCCCCNC(=O)[C@@H](CCSC)n3cc(CCO)nn3)CC2)nc(N2CCN(C(=O)CCCCCCCCCCNC(=O)[C@H]([C@@H](C)CC)n3cc(CCCCN=C(N)N)nn3)CC2)n1 | -73* | u | 22µM* | 13% | 7% | u
NC(=O)CC(NC(=O)Cc1ccc(Cl)cc1)c1ccc(NCc2ccccc2)c([N+](=O)[O-])c1 (centres undefined) | -7 | 1% | 2% | 1% | -2% | -6%
CCc1nnc(NC(=O)CCC(=O)NCc2ccc(C)cc2)s1 | 4 | -11% | 15% | 0% | 1% | 6%
CCOc1ccc(CCNS(=O)(=O)c2ccc3c(c2)NC(=O)CO3)cc1OCC | -9 | 2% | -14% | 0% | -4% | 8%
Cc1ccccc1OCCN1CCCC1 | 1 | 1% | 0% | 79µM* | i | 6%
O=c1cc(CSc2ccc(Cl)cc2)[nH]c2[nH]n(-c3ccccc3)c(=O)c12 | u | -3% | 10% | x | -3% | -20%
CC1(C)[C@@H](O)CC[C@]2(C)C3C(O)C=C4[C@H]5C[C@@](C)(CO)CC[C@]5(C)CC[C@]4(C)[C@]3(C)CC[C@@H]12 (some centres undefined) | -62* | -7% | -1% | 5% | 4% | -1%
CC[C@H](C)[C@H](NC(=O)[C@H](Cc1ccccc1)NC(=O)[C@H](CC(C)C)NC(=O)[C@H](CCSC)NC(=O)[C@H](CCC(=O)O)NC(=O)[C@H](CCC(=O)O)NC(=O)[C@H](CC(=O)O)NC(=O)[C@H](CO)NC(=O)[C@@H]1CCCN1C(=O)[C@H](CCCCN)NC(=O)[C@@H](N)[C@@H](C)O)C(=O)N[C@@H](Cc1ccc(O)cc1)C(=O)NCC(=O)N[C@@H](Cc1cnc[nH]1)C(=O)N[C@@H](Cc1ccc(O)cc1)C(=O)N[C@@H](CCCCN)C(=O)N[C@@H](CCC(N)=O)C(=O)N[C@@H](C)C(=O)N[C@H](C(=O)N[C@H](C(=O)NCC(=O)N[C@@H](CC(=O)O)C(=O)N[C@H](C(=O)N[C@@H](CC(N)=O)C(=O)N[C@H](C(=O)N[C@@H](CCC(=O)O)C(=O)N[C@@H](CCCNC(=N)N)C(=O)N1CCC[C@H]1C(=O)NCC(=O)N[C@@H](CCSC)C(=O)N[C@@H](CC(C)C)C(=O)N[C@@H](CC(=O)O)C(=O)N[C@@H](Cc1ccccc1)C(=O)N[C@H](C(=O)O)[C@@H](C)O)[C@@H](C)O)[C@@H](C)CC)C(C)C)[C@@H](C)O | x | x | x | 8% | x | x
COc1ccc(CNC(=O)CSc2ccsc2[N+](=O)[O-])cc1 | -50* | -15% | -11% | 5% | i | -11%
CC1=C(C#N)C(=O)N(C2CCS(=O)(=O)C2)C(=O)/C1=C\c1ccco1 (centres undefined) | x | 15µM* | x | x | x | x
CCOc1ccc(-c2cc3cc(OC)c(OC)cc3c(C)n2)cc1 | 6 | 2% | 0% | 6% | 2% | -32%
CCCCCCCCCCCCCCC(O)C[N+](C)(CCO)CCO (centres undefined) | -72* | x | -29% | x | i | u
CC(C)(C)NC(=O)C(c1cc2ccccc2o1)n1c(=O)c(-c2ccco2)nc2ccccc21 (centres undefined) | -58* | x | x | x | x | -9%
CCN(CC)CCCC(C)Nc1cc(/C=C/c2ccccc2Cl)nc2cc(Cl)ccc12 (centres undefined) | x | x | -26% | 0% | x | x
CC1(C)CC(=O)C2=C(C1)OC(N)=C(C#N)C2c1cc2c(cc1[N+](=O)[O-])OCO2 (centres undefined) | -80* | -13% | -10% | 5% | i | u
COc1cc(/C=C/[N+](=O)[O-])ccc1OC(=O)c1cc2ccccc2oc1=O | -61* | 4% | 3% | x | -4% | -29%[11.6 µM]
C#CCNC(=O)C1=C[C@@H](c2ccc(C#C)cc2)C[C@@H](OCCCCO)O1 | -56* | x | u | x | -11% | -31%
CC(=O)Nc1ccc(C(=O)Nc2cccc(S(=O)(=O)N(C)c3ccccc3)c2)cc1 | -1 | 4% | 4% | 1% | -4% | -2%
